# Results filed as inconclusive are left out. Activity calls are given as the source filed them. Unless noted, the limit is not given here; nearly all actives have AC50 up to about 26 µM.
# Columns and labels:
# [1] = viability loss in pontine glioma line – cell-based, SU-DIPG-XVII, MIPE5.0, CellTiter-Glo, qHTS, dose response (AID 1347060); conditions: CellTiter-Glo ATP luminescence;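 as to AC50: cells exposed to compound for 48 hours before viability readout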
# [2] = JHH-DIPG-1 glioma cell viability, MIPE5.0 library, CellTiter-Glo luminescence, qHTS (AID 1347067); conditions: JHH-DIPG-1 glioma viability, CellTiter-Glo ATP luminescence;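 also: cells exposed to compound for 48 hours before readout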
# [3] = viability loss in pontine glioma line – cell-based, SU-DIPG-XXV, MIPE5.0, CellTiter-Glo, qHTS, dose response (AID 1347065); conditions: CellTiter-Glo ATP luminescence;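 also: cells exposed to compound for 48 hours before ATP readout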
# [4] = viability loss with induced miR-34 in A549 – imaging, A549 dox-inducible miR-34, nuclei and caspase counts, primary screen (AID 1347080;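 active = compounds whose cell count with miR-34 switched on is under 0.7 times the count with it off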); conditions: A549 miR-34 inducible, Hoechst nuclei count, 48 h
# [5] = MELAS cybrid and Rieske KO viability enhancers – cell-based, MELAS cybrids, Rieske KO mouse fibroblasts, CellTiter-Glo, primary screen (AID 1508586;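 active = mean z-score across replicates of 1.96 or higher in either the MELAS or the Rieske mutant cell line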;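 also: z relative to plate mean and SD of compound and empty wells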); conditions: low glucose
# [6] = growth inhibition of DIPG cells – cell-based, MIPE5.0 library, qHTS (AID 1347068; cut-off not given, nearly all actives have IC50 up to about 30 µM;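 as to IC50: cells exposed to compound for 48 hours before viability readout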); conditions: SU-DIPG-XXV viability
structure (smiles),measurement,setting,value
C[C@H](NC(=O)CCC(F)(F)F)C(=O)N[C@@H]1C(=O)N(CCO)c2ncccc2-c2ccccc21,outcome,[1],inactive
same,outcome,[2],inactive
CCCc1cc(C)[nH]c(=O)c1CNC(=O)c1cc(-c2ccc(N3CCN(C(C)C)CC3)nc2)cc2c1cnn2C(C)C,AC50,[1],26.3 µM (active)
same,AC50,[3],20.9 µM (active)
same,AC50,[2],14.8 µM (active)
same,fold change,"[4]; stronger effect = lower value, cell number ratio, induced over uninduced",0.939 (inactive)
same,fold change,[4]; measured here: relative caspase fold change +Dox/-Dox,0.565
same,cell count,"[4]; measured here: total cells with miR-34 induction, stronger effect = lower value",6600
same,cell count,[4]; measured here: total cells without miR-34 induction,7030
same,z-score,"[5]; MELAS cybrid survival, CellTiter-Glo 48 h, stronger effect = higher value",0.696 (inactive)
same,z-score,"[5]; Rieske KO mouse fibroblast survival, CellTiter-Glo 72 h",-0.809
Nc1nc(OC(c2ccc(-c3cccc(F)c3)cc2)C(F)(F)F)cc(-c2ccc(C[C@H](N)C(=O)O)cc2)n1 (stereo not given in full),outcome,[1],inactive
same,outcome,[3],inactive
same,outcome,[6],inactive
C=CC(=O)N1CC(N2CCN(C(=O)CNc3cc(C4(C)CC4)c(Cl)cc3O)CC2)C1,outcome,[1],inactive
same,outcome,[3],inactive
same,outcome,[6],inactive
CC(C)(O)CNc1ncc(-c2ccnc(Nc3ccncc3)n2)c(CC2CC2)n1,AC50,[1],16.6 µM (active)
same,AC50,[2],16.6 µM (active)
same,IC50,[6],23.5 µM (active)

# From PubChem BioAssay
